# From PubChem BioAssay (Tox21)
# Inconclusive results are not listed. Activity calls are given as the source filed them. The call rests on the fitted dose curve.
# Biological target: D(2) dopamine receptor (Homo sapiens) (UniProt P14416)
# Assay: Dopamine D2 receptor (DRD2) small molecule agonists, cell-based qHTS assay (AID 1963594); further: nearly all actives have a fitted effect of over 35% in size
# Details: HEK293-DRD2 cAMP HTRF, agonist mode, 30 min; series mostly up to 92.4 µM; activation: at the top concentration
# Source text: National Center for Advancing Translational Sciences [NCATS]
# Division of Preclinical Innovation [DPI]
# U.S. Environmental Protection Agency [EPA]
# National Institutes of Environmental Health Sciences [NIEHS]
# National Toxicology Program [NTP]
# U.S. Food and Drug Administration [FDA]
# DRD2 is the D2 subtype of the dopamine receptor, which is coupled to Gi subtype of G protein-coupled receptor. This G protein-coupled receptor inhibits adenylyl cyclase activity. The DRD2-HEK293 cell line stably expressing D2 dopamine receptor can be used for screening agonists and antagonists of interactions between D2 and its ligands. The Hek293-DRD2 cAMP assay is based on HTRF technology. It measures changes of cAMP accumulation in response to Gi coupled GPCR activation or inhibition.
# Tox21 Assay Protocol Summary:
# DRD2-Hek293 cells were dispensed at 600 cells/3uL/well in 1536-well white plates using a Multidrop Dispenser. After the assay plates were incubated at a 37 C/5% CO2 incubator for 24 h, 1 uL of Ro20-1724 at final concentration of 0.1 mM was transferred to the assay plate by a Flying Reagent Dispenser. Following Ro20-1724 addition, 23 nL of compound dissolved in DMSO, positive controls or DMSO only was added to the assay plates via Wako pintool station. The assay plates were incubated at room temperature for 10 min. Next, 1 uL of NKH477 at 200nM was added into the plates. After the assay plates were incubated at room temperature for an additional 30 min, 2.5 ul/well of cAMP-d2 and 2.5 ul/well of anti-cAMP-cryptate were added respectively into the assay plates using a Flying Reagent Dispenser. The plates were incubated at room temperature for 1 h. The fluorescence intensity in the plates was measured at 340 nm excitation and 665 & 620 nm emission by an Envision plate reader.
# On the % scale 0 is the no-effect control and ±100 the full control effect.
# Sequence of D(2) dopamine receptor (Homo sapiens) (P14416 whole entry, looked up): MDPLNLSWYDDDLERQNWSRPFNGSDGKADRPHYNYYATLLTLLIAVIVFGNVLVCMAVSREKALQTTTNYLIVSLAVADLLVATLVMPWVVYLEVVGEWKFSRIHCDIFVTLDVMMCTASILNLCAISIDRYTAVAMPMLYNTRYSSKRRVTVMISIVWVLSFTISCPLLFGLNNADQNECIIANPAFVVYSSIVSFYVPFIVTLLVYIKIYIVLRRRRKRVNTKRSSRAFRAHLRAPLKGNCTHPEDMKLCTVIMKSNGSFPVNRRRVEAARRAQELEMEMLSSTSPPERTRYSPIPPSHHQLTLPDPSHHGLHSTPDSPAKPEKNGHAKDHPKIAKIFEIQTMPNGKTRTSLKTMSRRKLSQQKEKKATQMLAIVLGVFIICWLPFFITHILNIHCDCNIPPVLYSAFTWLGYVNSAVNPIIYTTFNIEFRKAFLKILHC
row,SMILES,activation
1,COc1ccnc(CS(=O)c2nc3ccc(OC(F)F)cc3[nH]2)c1OC (stereo not given),-11% [at 42.5 µM] (inactive)
2,Clc1cccc(C(c2ccc3nc[nH]c3c2)n2ccnc2)c1 (stereo not given),1.44% [at 42.5 µM] (inactive)
3,Cc1cc([N+](=O)[O-])ccc1N,0.565% (inactive)
4,Nc1ccn([C@H]2CS[C@@H](CO)O2)c(=O)n1,-0.109% (inactive)
5,NC(=O)c1ccccc1,4.43% (inactive)
6,COc1cc(S(=O)(=O)Nc2ccccc2)c(OC)cc1N,11.9% (inactive)
7,CC1=C(C(=O)O)N2C(=O)[C@@H](NC(=O)[C@H](N)c3ccc(O)cc3)[C@H]2SC1,-5.59% [at 42.5 µM] (inactive)
8,CCCCCCCCCCCCCBr,0.0272% (inactive)
9,C[Si](Cl)(c1ccccc1)c1ccccc1,-6.21% (inactive)
10,Oc1ccccc1F,3.24% (inactive)
11,Cc1oc(=O)oc1CN1CCN(c2cc3c(cc2F)c(=O)c(C(=O)O)c2n3C(C)S2)CC1 (stereo not given),-1.17% [at 42.5 µM] (inactive)
12,O=C(NN1CCCC1)NS(=O)(=O)c1ccc(Cl)cc1,-7.33% [at 42.5 µM] (inactive)
13,CN(C)CCN(Cc1ccccc1)c1ccccn1,-4.05% [at 42.5 µM] (inactive)
14,NC(=O)c1ccccc1C(N)=O,1.49% (inactive)
15,CC(C)(C)C1CCCCC1=O (stereo not given),-2.68% (inactive)
16,Cc1c(C)n(Cc2ccccc2)c2ccc(C(=O)OCCN(C)C)cc12,-0.971% [at 42.5 µM] (inactive)
17,Cc1ccc(C(C)C)cc2c(C)ccc1-2,6.34% [at 42.5 µM] (inactive)
18,c1ccc2sc(SN3CCOCC3)nc2c1,-16.2% [at 42.5 µM] (inactive)
19,CCCCCCCCCCl,1.84% (inactive)
20,CN1CCC[C@@H]1c1cccnc1,2.15% [at 42.5 µM] (inactive)

row,SMILES,activation
1,O=[N+]([O-])c1cccc(S(=O)(=O)O)c1,-3.04% (inactive)
2,CC/C=C/CCCCCCCCCCOC(C)=O,2.13% (inactive)
3,C/C=C/C=C/CO,0.162% (inactive)
4,CCOC(=O)c1ccccc1C(=C1C=C(Br)C(=O)C(Br)=C1)c1cc(Br)c(O)c(Br)c1,6.51% [at 42.5 µM] (inactive)
5,C=C(C)C(=O)OCCOC1CC2CC1C1C=CCC21 (stereo not given),-17.5% (inactive)
6,CN(C)Cc1cc(C(C)(C)C)c(O)c(C(C)(C)C)c1,11.5% (inactive)
7,CCC(C)(C)OC,-2.09% (inactive)
8,Cn1cnc2c(=O)[nH]c(N)nc21,-2.03% (inactive)
9,C=CCOc1ccccc1OCC(O)CNC(C)C (stereo not given),0.269% [at 42.5 µM] (inactive)
10,C/C=C1/C(=O)C[C@H]2[C@@H]3CCC4=CC(=O)CC[C@]4(C)[C@H]3CC[C@]12C,-1.72% (inactive)
11,COC(=O)CCSCCC(=O)OC,0.299% (inactive)
12,CCCCCCCCC(=O)OCC(C)OC(=O)CCCCCCCC (stereo not given),0.811% (inactive)
13,COP(=O)(OC)OC(c1ccc(Cl)cc1)P(=O)(OC)OC (stereo not given),5.88% [at 42.5 µM] (inactive)
14,CC(C)(C)c1ccc(OCC2CO2)cc1 (stereo not given),4.41% (inactive)
15,C=CC(=O)OCC1CC2CC1C1CCC(COC(=O)C=C)C21 (stereo not given),-1.49% (inactive)
16,CCCCCCC(C)OC(=O)COc1nc(F)c(Cl)c(N)c1Cl (stereo not given),-20.9% (inactive)
17,O=C(Oc1ccccc1)Oc1ccccc1,0.563% (inactive)
18,CCCC1CCC(=O)CC1,-0.398% (inactive)
19,CCOc1ccc(C(=O)OCCN(CC)CC)cc1,-17% [at 42.5 µM] (inactive)
20,CC(C)c1ccc2c(c1)CC[C@H]1[C@](C)(CN)CCC[C@]21C,-12.2% (inactive)
